# Data reported in PubChem BioAssay.
# “And” between values parts separate entries of the source, which are not always exact repeats. Identical values can stand only once. For some assays here: Potency and affinity values are given separately. The source made the active and inactive calls.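 How the source made its calls, unless noted: active means thallium flux through the channel raised or lowered by more than 3 SD from vehicle-only wells, actives on both sides; inactive means the rest.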
# Columns and labels:
# [1] = polyglutamine-triggered caspase-3 activation inhibitors, cell-based (AID 1583); settings: polyglutamine-induced caspase-3 activation, cell assay; stronger effect = higher value;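 tested at 10 µM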
# [2] = suppressors of polyQ aggregation in yeast, 75Q-TubU reporter (AID 1593); settings: Yeast 75Q polyglutamine aggregation reporter
# [3] = rescue of polyQ-huntingtin neuronal dysfunction in worms, whole organism, C. elegans mechanosensory neurons, N-terminal huntingtin (AID 1599); settings: touch response, stronger effect = higher value
# [4] = inhibitors of mitochondrial cytochrome c release, biochemical, purified mitochondria (AID 1603); settings: stronger effect = lower value;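 further: mouse liver mitochondria challenged with calcium chloride; signal normalized to the plate average as 100%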
# [5] = inhibitors of polyQ protein aggregation (AID 1604); settings: polyglutamine-induced protein aggregation inhibition assay; stronger effect = higher value; tested at 2.5 µM
# [6] = enhancers of glutamate uptake in motor neurons, MN-1 cell line (AID 1612); settings: MN-1 motor neuron cells, stronger effect = higher value;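 further: tested at 1 µM final; 0% = mean of DMSO vehicle wells on each plate; positive means more glutamate uptake than control and negative means less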
# [7] = suppressors of polyglutamine aggregation in yeast, 75Q-TubH (AID 1616); settings: S. cerevisiae 75Q-TubH polyglutamine aggregation suppression; stronger effect = higher value
# [8] = hESC survival regulators, cell-based (AID 493140; call rule not given here;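 further: cells exposed to compounds for four days before counting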); settings: human embryonic stem cell survival screen; stronger effect = higher value
# [9] = system: Hepatitis C virus NS3 helicase; assay: HCV NS3 helicase inhibitors, primary screen, biochemical, fluorescence polarization, LOPAC1280 library (AID 687035; in the data active means inhibition above about 37%); settings: Purified HCV NS3 helicase, Cy5-dT15 ssDNA binding fluorescence polarization; stronger effect = higher value; concentration not given here
# [10] = Cy5 fluorescence interference with SSB-bound oligo, artefact control for HCV NS3 helicase inhibitor project, biochemical, NIH Clinical Collection, E. coli SSB (AID 743268; call rule not given here)
# [11] = modulation of C. elegans fzo-1 (AID 1259413; call rule not given here;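 further: fzo-1 mutant C. elegans worms in liquid wells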); settings: C. elegans fzo-1 modulator screen, mean read-out; stronger effect = higher value
# R275C = assay: modulators of BK channel variants, profiling panel, selectivity assay, cell-based, U2OS BacMam, thallium flux, beta subunits (AID 1259406); settings: at 30 µM;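 further: initial slope of Thallos dye fluorescence rise after thallium is added; log ratio against the mean of 0.3% DMSO vehicle wells on the same plate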
# R275C/beta1 = assay: as above; settings: at 30 µM
# R275C/beta2Delta = assay: as above; settings: at 30 µM
# [12] = liver-stage malaria parasite growth inhibition, primary screen, cell-based, HepG2, luciferase luminescence, HepG2 viability (AID 624349; in the data active means parasite load remaining mostly below about 12%, no sharp cut-off; inactive means mostly above about 10%;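 further: 100% = mean of DMSO negative control wells on the same plate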); settings: P. berghei liver stage in HepG2, luciferase luminescence, concentration not given here; parasite load remaining: stronger effect = lower value; viability: measured here: HepG2 viability without parasites
# [13] = viability rescue of complex I mutant cybrids, primary screen, cell-based, galactose medium, ATP luminescence (AID 1645843;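 active means z-score of at least 1.8 in each of two replicates, scored against plate mean and spread of sample wells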;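 further: positive z means more ATP and so rescue of galactose-driven cybrid death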); settings: complex I mutant cybrid cells, 72 h, stronger effect = higher value
# F380Y/beta1 = assay: modulators of BK channel variants, profiling panel, selectivity assay, cell-based, U2OS BacMam, thallium flux, beta subunits (AID 1259406); settings: at 30 µM;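 further: initial slope of Thallos dye fluorescence rise after thallium is added; log ratio against the mean of 0.3% DMSO vehicle wells on the same plate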
# F380Y/beta4 = assay: as above; settings: at 30 µM
# R275C/beta4 = assay: as above; settings: at 30 µM
# R275C/Slo1WT/beta2 = assay: as above; settings: at 30 µM
smiles,measurement,setting,value
NC(N)=NC(=O)c1nc(Cl)c(N)nc1N,inhibition,[1],17.4%
same,score,[2],0.64
same,rescue above control,[3],-10.9
same,cytochrome c release ratio,[4],1.1
same,inhibition of aggregation,[5],27.6%
same,glutamate uptake change,[6],-1.52%
same,aggregation suppression score,[7],1.02
same,survival,[8],8.17 (inactive)
same,inhibition,[9],1% (inactive)
same,fluorescence ratio,[10],0.95 (inactive)
same,mean signal,[11],212 (inactive)
same,log fold change Tl+ flux,R275C,-0.0162 (inactive)
same,log fold change Tl+ flux,R275C/beta1,0.0417 (inactive)
same,log fold change Tl+ flux,R275C/beta2Delta,-0.00743 (inactive)
COc1cc2nc(N3CCN(C(=O)c4ccco4)CC3)nc(N)c2cc1OC,inhibition,[1],16.5%
same,score,[2],1.21
same,rescue above control,[3],-0.41
same,cytochrome c release ratio,[4],1.07
same,inhibition of aggregation,[5],70.4%
same,glutamate uptake change,[6],-22.2%
same,aggregation suppression score,[7],1.01
same,survival,[8],0.667 (inactive)
same,inhibition,[9],-1% (inactive)
same,mean signal,[11],236 (inactive)
same,log fold change Tl+ flux,R275C,-0.0502 (inactive)
same,log fold change Tl+ flux,R275C/beta1,-0.0587 (inactive)
same,log fold change Tl+ flux,R275C/beta2Delta,-0.0145 (inactive)
C=CCCCCCCCCC(=O)O,parasite load remaining,[12],49.2% (inactive)
same,viability,[12],96.2%
CCCN1C[C@H](CSC)C[C@@H]2c3cccc4[nH]cc(c34)C[C@H]21,inhibition,[1],21.1%
same,score,[2],1
same,rescue above control,[3],-1.5
same,cytochrome c release ratio,[4],1.44
same,inhibition of aggregation,[5],61.1%
same,glutamate uptake change,[6],-2.13%
same,aggregation suppression score,[7],1.46
same,survival,[8],12.4 (inactive)
same,inhibition,[9],-6% (inactive)
same,fluorescence ratio,[10],1.02 (inactive)
same,z-score,[13],0.12 (inactive) and -0.1 (inactive)
same,log fold change Tl+ flux,R275C,-0.00135 (inactive)
same,log fold change Tl+ flux,R275C/beta1,-0.0389 (inactive)
same,log fold change Tl+ flux,R275C/beta2Delta,-0.00636 (inactive)
C#C[C@]1(O)CC[C@H]2[C@@H]3CCC4=Cc5oncc5C[C@]4(C)[C@H]3CC[C@@]21C,survival,[8],10.4 (inactive)
same,fluorescence ratio,[10],1.05 (inactive)
same,z-score,[13],-1.4 (inactive) and -1.46 (inactive)
same,log fold change Tl+ flux,F380Y/beta1,0.032 (inactive)
same,log fold change Tl+ flux,F380Y/beta4,-0.0261 (inactive)
same,log fold change Tl+ flux,R275C,0.0195 (inactive)
same,log fold change Tl+ flux,R275C/beta1,0.048 (inactive)
same,log fold change Tl+ flux,R275C/beta2Delta,-0.00872 (inactive)
same,log fold change Tl+ flux,R275C/beta4,0.0847 (inactive)
same,log fold change Tl+ flux,R275C/Slo1WT/beta2,-0.016 (inactive)
O=C(c1ccccc1)c1ccc2n1CCC2C(=O)O (centres undefined),inhibition,[1],1.05%
same,score,[2],1.22
same,rescue above control,[3],-3.9
same,cytochrome c release ratio,[4],1.43
same,inhibition of aggregation,[5],60.8%
same,glutamate uptake change,[6],14.7%
same,aggregation suppression score,[7],1.2
same,survival,[8],2.17 (inactive)
same,inhibition,[9],-3% (inactive)
same,fluorescence ratio,[10],1.01 (inactive)
same,mean signal,[11],231 (inactive)
same,z-score,[13],0.335 (inactive) and 1.09 (inactive) and 0.445 (inactive)
Nc1c2c(nc3ccccc13)CCCC2,inhibition,[1],-14.1%
same,score,[2],1.21
same,rescue above control,[3],-13.1
same,cytochrome c release ratio,[4],0.63
same,inhibition of aggregation,[5],38.8%
same,glutamate uptake change,[6],4.59%
same,aggregation suppression score,[7],1.23
same,survival,[8],6.42 (inactive)
same,inhibition,[9],-2% (inactive)
same,fluorescence ratio,[10],0.95 (inactive)
same,mean signal,[11],215 (inactive)
same,log fold change Tl+ flux,R275C,0.0238 (inactive)
same,log fold change Tl+ flux,R275C/beta1,-0.0128 (inactive)
same,log fold change Tl+ flux,R275C/beta2Delta,-0.0194 (inactive)
CC(=O)OCC(=O)[C@@]12OC(C)(C)O[C@@H]1C[C@H]1[C@@H]3C[C@H](F)C4=CC(=O)C=C[C@]4(C)[C@@]3(F)[C@@H](O)C[C@@]12C,survival,[8],3.25 (inactive)
same,parasite load remaining,[12],84.8% (inactive) and 108% (inactive)
same,viability,[12],105% and 96.2%
same,fluorescence ratio,[10],1.05 (inactive)
same,z-score,[13],0.355 (inactive)
same,log fold change Tl+ flux,F380Y/beta1,0.0412 (inactive)
same,log fold change Tl+ flux,F380Y/beta4,0.048 (inactive)
same,log fold change Tl+ flux,R275C,-0.038 (inactive)
same,log fold change Tl+ flux,R275C/beta1,-0.00722 (inactive)
same,log fold change Tl+ flux,R275C/beta2Delta,-0.0403 (inactive)
same,log fold change Tl+ flux,R275C/beta4,0.0407 (inactive)
same,log fold change Tl+ flux,R275C/Slo1WT/beta2,0.0498 (inactive)
Fc1ccc([C@@H]2CCNC[C@H]2COc2ccc3c(c2)OCO3)cc1,inhibition,[9],-1% (inactive)
same,fluorescence ratio,[10],1 (inactive)
same,mean signal,[11],159 (inactive)
same,z-score,[13],-1.38 (inactive) and -0.63 (inactive) and -1.71 (inactive)
CNCCCC12CCC(c3ccccc31)c1ccccc12,inhibition,[1],-14.8%
same,score,[2],1.5
same,rescue above control,[3],28.8
same,cytochrome c release ratio,[4],1.86
same,inhibition of aggregation,[5],26.4%
same,glutamate uptake change,[6],22.4%
same,aggregation suppression score,[7],1.14
same,survival,[8],0.833 (inactive)
same,inhibition,[9],-6% (inactive)
same,fluorescence ratio,[10],0.97 (inactive)
same,mean signal,[11],255 (inactive)
same,log fold change Tl+ flux,R275C,0.0254 (inactive)
same,log fold change Tl+ flux,R275C/beta1,0.285 (active)
same,log fold change Tl+ flux,R275C/beta2Delta,0.217 (active)
CC(=O)S[C@@H]1CC2=CC(=O)CC[C@]2(C)[C@H]2CC[C@@]3(C)[C@@H](CC[C@@]34CCC(=O)O4)[C@H]12,survival,[8],17.9 (inactive)
same,fluorescence ratio,[10],0.99 (inactive)
same,z-score,[13],-0.25 (inactive) and 0.65 (inactive)
same,log fold change Tl+ flux,F380Y/beta1,0.0461 (inactive)
same,log fold change Tl+ flux,F380Y/beta4,-0.0243 (inactive)
same,log fold change Tl+ flux,R275C,0.0437 (inactive)
same,log fold change Tl+ flux,R275C/beta1,0.0449 (inactive)
same,log fold change Tl+ flux,R275C/beta2Delta,0.0485 (inactive)
same,log fold change Tl+ flux,R275C/beta4,0.0567 (inactive)
same,log fold change Tl+ flux,R275C/Slo1WT/beta2,0.0564 (inactive)
